Each structure is given as a SMILES string. Out of some 67,000 compounds screened, about 300 (0.45%) showed an effect of 50% or more. For the sample, strong results were picked, then their nearest neighbours and some compounds at random.

The target of this test is Polyketide synthase Pks13 (Mycobacterium tuberculosis (strain ATCC 25618 / H37Rv)) (UniProt I6X8D2). The test is described as follows: Mycobacterium tuberculosis Polyketide synthase 13 Thioesterase (PKS13). In kind it is functional. More on the design: scale not given: in the data most compounds retested in dose-response had high values. As to conditions: 30 µM.
Chain of Polyketide synthase Pks13 (Mycobacterium tuberculosis (strain ATCC 25618 / H37Rv)) (I6X8D2 whole entry): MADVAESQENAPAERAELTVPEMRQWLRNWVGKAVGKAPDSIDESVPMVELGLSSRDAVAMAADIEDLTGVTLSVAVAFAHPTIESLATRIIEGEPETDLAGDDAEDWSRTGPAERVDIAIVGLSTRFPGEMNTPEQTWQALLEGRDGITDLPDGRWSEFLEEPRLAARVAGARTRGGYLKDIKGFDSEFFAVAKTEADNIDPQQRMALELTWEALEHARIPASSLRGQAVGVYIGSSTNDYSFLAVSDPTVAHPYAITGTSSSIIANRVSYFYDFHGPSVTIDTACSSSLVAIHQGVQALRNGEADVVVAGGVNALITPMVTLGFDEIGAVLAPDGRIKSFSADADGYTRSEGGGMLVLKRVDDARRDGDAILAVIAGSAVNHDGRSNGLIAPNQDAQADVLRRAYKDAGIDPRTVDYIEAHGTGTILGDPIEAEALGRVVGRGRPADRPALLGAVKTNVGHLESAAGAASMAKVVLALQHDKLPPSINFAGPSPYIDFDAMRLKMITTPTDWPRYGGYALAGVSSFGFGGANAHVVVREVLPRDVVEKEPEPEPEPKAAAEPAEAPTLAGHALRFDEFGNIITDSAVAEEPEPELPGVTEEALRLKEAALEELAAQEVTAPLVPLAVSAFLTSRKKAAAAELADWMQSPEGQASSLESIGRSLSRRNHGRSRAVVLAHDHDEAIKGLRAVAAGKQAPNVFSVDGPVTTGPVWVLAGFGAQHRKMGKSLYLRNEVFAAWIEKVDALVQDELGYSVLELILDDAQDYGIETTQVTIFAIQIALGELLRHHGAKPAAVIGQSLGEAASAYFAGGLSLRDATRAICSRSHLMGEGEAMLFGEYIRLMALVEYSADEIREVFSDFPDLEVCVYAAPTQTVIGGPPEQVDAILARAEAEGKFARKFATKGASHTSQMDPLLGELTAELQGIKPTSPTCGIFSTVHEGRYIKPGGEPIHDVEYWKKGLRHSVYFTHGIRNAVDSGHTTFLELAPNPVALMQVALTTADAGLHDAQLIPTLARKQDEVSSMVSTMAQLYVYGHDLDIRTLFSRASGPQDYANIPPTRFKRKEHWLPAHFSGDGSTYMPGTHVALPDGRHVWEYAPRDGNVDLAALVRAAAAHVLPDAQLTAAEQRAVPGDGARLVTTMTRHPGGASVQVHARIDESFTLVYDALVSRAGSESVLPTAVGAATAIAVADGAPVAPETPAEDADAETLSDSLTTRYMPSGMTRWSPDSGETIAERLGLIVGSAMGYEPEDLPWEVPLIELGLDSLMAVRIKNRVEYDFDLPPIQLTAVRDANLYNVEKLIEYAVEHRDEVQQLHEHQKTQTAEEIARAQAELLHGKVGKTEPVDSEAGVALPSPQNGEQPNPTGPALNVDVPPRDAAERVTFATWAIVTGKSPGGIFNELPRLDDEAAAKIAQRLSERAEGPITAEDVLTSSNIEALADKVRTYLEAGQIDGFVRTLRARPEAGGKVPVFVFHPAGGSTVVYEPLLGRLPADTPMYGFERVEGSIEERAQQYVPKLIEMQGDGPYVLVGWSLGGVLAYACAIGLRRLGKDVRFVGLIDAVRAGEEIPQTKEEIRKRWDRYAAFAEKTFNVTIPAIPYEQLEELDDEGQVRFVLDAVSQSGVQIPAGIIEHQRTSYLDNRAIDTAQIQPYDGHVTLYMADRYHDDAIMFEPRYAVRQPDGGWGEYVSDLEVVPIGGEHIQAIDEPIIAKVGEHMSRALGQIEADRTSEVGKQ
Take `Cn1cc(I)c(C(=O)NCCCn2cc(Br)cn2)n1`: the Percent Effect came to 55%.

Turning to `CNC(=O)[C@H]1C[C@@H]2CN(Cc3csc(C)n3)C[C@@H]2N1S(C)(=O)=O`, the Percent Effect is -33.5%.

`O=C1O[C@@H]2CN(C3CCOCC3)C[C@@H]2N1CCCc1ccc(F)cc1`: the Percent Effect was 1.75%.

`Cc1ccc(C)c(OC2CCN(C(=O)NCC(=O)N3CCCC3)CC2)c1`: the Percent Effect was -7.72%.

For the compound `CCCN1C[C@H]2CC[C@@H]1CN(C(=O)Cc1c(C)nc(CC)[nH]c1=O)C2`, the Percent Effect is -18.4%.

Turning to `COc1cccc(C(O)CN2CCN(c3cccc(C)c3)CC2)c1` (stereo not drawn), the Percent Effect is 0.857%.

With `Cc1ccc(N2CC[C@H]3O[C@@H](C(=O)N4CCCCO4)CC[C@H]32)nn1`, the Percent Effect is 14.6%.

Regarding `O=c1[nH]c(N2CCCCC2)nc2nccc(-c3ccc4c(c3)OCO4)c12`, the Percent Effect is -6.64%.

Regarding `CCCN1CCN(Cc2cccc(OC(C)C)c2)[C@H]2CS(=O)(=O)C[C@H]21`, the Percent Effect worked out at -8.54%.

`CC(C)c1cc(C(=O)N2CCN(CC3CC3)[C@@H]3CS(=O)(=O)C[C@@H]32)on1`: the Percent Effect was -6.23%.

On to `Cc1nc(N2CCCC2)ncc1C(=O)Nc1ccc(Br)cc1`, for which the Percent Effect was -0.502%.

Regarding `CC(=O)N1CCCC1c1ccc(Br)cn1` (stereo not drawn), the Percent Effect came to 61.5%.

In the case of `CCOCc1ccc(CNc2cncc(-n3cccn3)n2)cc1`, the Percent Effect is -10.5%.

For `CS(=O)(=O)N[C@@H]1CN(Cc2ccccc2)C[C@@H]2CCCO[C@@H]21`, the Percent Effect is -27.1%.

In the case of `O=C1CNc2ncnc(N3CCN(Cc4ccccc4)CC3)c2N1`, the Percent Effect is -2.51%.

Consider `O=C(c1cnccn1)N1CCN2C[C@H](OCc3ccccn3)C[C@H]2C1`, for which the Percent Effect was -10.5%.

With `CN(C)CC(=O)N1Cc2nc(C(=O)NCc3ccncc3)oc2C1`, the Percent Effect was -7.86%.

For the compound `CCOC(=O)N1CCN(C(=O)c2cc(OCC)c3ccoc3c2)CC1`, the Percent Effect was 22.8%.

Take `CC(=O)N1CCO[C@@H]2CN(C(=O)NCc3ccccc3)CC[C@@H]2C1`: the Percent Effect came to -30.5%.

As for `CN(Cc1ccc(N2CCCCC2)cc1)Cc1noc(C(C)(C)C)n1`, the Percent Effect stood at 85.2%.

As to `COc1cccc(CN2CCC3(CCN(c4ncc(C)cn4)CC3)C2)c1`, the Percent Effect stood at 66.7%.

Consider `O=C(CCc1ccccc1)N1C[C@@H]2CN(Cc3ccoc3)CCO[C@@H]2C1`, for which the Percent Effect is -7.96%.

For `CC(C)N1Cc2cccc(NCC(=O)N(C)C3CCCCC3)c2C1`, the Percent Effect was 81.9%.

Take `Nc1nc2c(c(=O)[nH]1)CCN(C(=O)c1cccc3nccnc13)C2`: the Percent Effect was 2.77%.

As for `CCCc1ccc(C(=O)N2CCc3c(nc(C)nc3N(C)C)C2)cc1`, the Percent Effect was 6.78%.

On to `CC(=O)c1ccc(N2CCCC(CO)(CCc3ccccc3)C2)nc1` (stereo not drawn), for which the Percent Effect came to 55.1%.

As to `Cc1ccc([C@]2(O)CC[C@H]3CN(Cc4cccc(Cl)c4Cl)C[C@H]32)nc1`, the Percent Effect came to -77.5%.

Regarding `Cc1csc(CNc2nc3c(s2)c(C)nn3C)n1`, the Percent Effect is 24%.

As to `CCC(O)CN1CCN(C(=O)c2ccc(N(C)C)nn2)CC1` (stereo not drawn), the Percent Effect was 5.36%.

As to `CNC(=O)CC1CC2(CCN(c3ncccn3)CC2)c2ccccc21` (stereo not drawn), the Percent Effect came out at -25.9%.

Consider `Cc1cc(-c2cnn(CCNC(=O)c3snnc3C)c2C2CC2)on1`, for which the Percent Effect is 90.2%.

In the case of `CCc1ccc(C(O)CN2CCN(c3cccc(OC)c3)CC2)cc1` (stereo not drawn), the Percent Effect was determined as 56.5%.

On to `CCC(C)Nc1ccc(-c2nc(-c3cccc(OC)c3OC)no2)cn1` (stereo not drawn), for which the Percent Effect was determined as 69.5%.

Consider `COc1ccsc1C(=O)Nc1cc(Cl)c(=O)n(C)c1`, for which the Percent Effect amounted to -16.3%.

`CC(C)OCc1ncn2c1CN(Cc1nccs1)CCC2`: the Percent Effect turned out to be 54.5%.

As for `CCN1C[C@H]2CCN(C(=O)NC3CCCC3)CC[C@H]2S1(=O)=O`, the Percent Effect is -17.8%.

On to `O=C(OCC1CCN(c2ccccc2)C1)c1cscn1` (stereo not drawn), for which the Percent Effect was determined as 62.9%.

In the case of `O=C(C[C@@H]1COC[C@H]2CN(C3CCC3)C[C@@H]12)NCc1cccnc1`, the Percent Effect was 0.641%.

Consider `CN1CCCC[C@@H]2[C@H]1[C@@H](c1ccccc1)CCN2C(=O)c1cccnc1`, for which the Percent Effect is 9.14%.

Consider `Cn1cc(Br)c(C(=O)NCCCn2cc(Br)cn2)n1`, for which the Percent Effect stood at 27.2%.

In the case of `O=S(=O)(c1ccccc1)N1C[C@@H]2CCCCN(Cc3cccs3)[C@@H]2C1`, the Percent Effect was -1.03%.

On to `Cc1nccc(N2CC[C@@H]3[C@@H](CCC(=O)N3CCc3ccccc3)C2)n1`, for which the Percent Effect is -11%.

As for `c1cnc(N2CCOCC3(CCCN(CC4CC4)C3)C2)cn1` (stereo not drawn), the Percent Effect came out at 2.73%.

As for `Cc1cccc(-n2nnnc2C(C)(C)Nc2ccccc2C)c1`, the Percent Effect came out at 71.2%.

On to `O=C(CC1CCCC1)N1C[C@H](Oc2cccnc2)[C@H]2OCCC[C@H]21`, for which the Percent Effect is -7.32%.

Take `CC(C)N1[C@H](Cn2cncn2)C[C@@H]2CN(Cc3cccs3)CC[C@@H]21`: the Percent Effect is 2.62%.

For `COC(=O)c1sc2cccc(F)c2c1CNC(=O)C1CCCO1` (stereo not drawn), the Percent Effect is 1.86%.

On to `CC(C)CNC(=O)c1cn(-c2ccccn2)c(=O)c2ccccc12`, for which the Percent Effect is 42.5%.

For `CN(Cc1ccc(N2CCOCC2)cc1)Cc1noc(C(C)(C)C)n1`, the Percent Effect was 21.8%.

Regarding `CC(O)CN1CCC(CNCc2cccc(C(=O)N(C)C)c2)CC1` (stereo not drawn), the Percent Effect is -0.155%.

`CC(C)Nc1nc2c(cc1C(=O)N(C)C)CCNCC2`: the Percent Effect turned out to be 0.822%.

Take `CN(C)S(=O)(=O)N1CC[C@]2(O)CCN(c3ncccn3)C[C@@H]2C1`: the Percent Effect is 5.3%.

For `CCN(Cc1nc2c(cnn2C)c(=O)[nH]1)c1ccc(F)cc1`, the Percent Effect is -7.87%.

With `CC(=O)N1C[C@@H](c2ccsc2)[C@@H]2CN(Cc3ccccc3C)CC[C@@H]21`, the Percent Effect was -7.95%.

For `CN1CCN(C(=O)[C@H]2C[C@H]3[C@H](CCN3Cc3nccs3)O2)CC1`, the Percent Effect stood at -17.5%.

In the case of `CC(=O)N1CCCC1c1cccc(Cc2ccccc2F)n1` (stereo not drawn), the Percent Effect was -41.9%.

In the case of `COc1ccc2nc(C[C@@H]3C[C@@H](C(C)C)[C@H](CN)C=C3C)[nH]c2n1`, the Percent Effect is 56.2%.

With `Cc1ccc(-c2cc(C(=O)NCCCc3csc(N)n3)[nH]n2)s1`, the Percent Effect is 57.8%.

The values above are taken from ChEMBL document CHEMBL3988442, “University of Dundee, Small-Polar-MMV Screening Library” (2021).
